Data: ChEMBL document CHEMBL4513216, “Probing the Open Global Health Chemical Diversity Library for Multistage-Active Starting Points for Next-Generation Antimalarials” (ACS Infect Dis, 2020)
The campaign covered roughly 69,000 compounds. About 8,600 (12%) showed an effect of 50% or more. What follows is part of a selection rich in strong results, with near analogues and random picks from the rest.

Test system: Plasmodium berghei
Assay: Screen against P. berghei liver stage (PbLuc), transformed with Luciferase, at 10uM
Assay type: functional, HepG2
Settings: tested at 10 uM

Row | SMILES | INHIBITION [%]
1 | Cc1ccc2c(c1)C1(CC(=O)Nc3[nH]ncc31)C(=O)N2C (centres undefined) | 21.5
2 | COc1ccc(CN2CCN(C(=O)c3ccc(C)n3C)CC2)cc1 | 46.2
3 | CC(C)CCOCCNC(=O)Nc1ccc(F)c(C(N)=O)c1 | -25.9
4 | COc1cc(Cl)ccc1CNC(=O)N1CCC(n2cncn2)CC1 | 0.411
5 | CCOc1ccnc(N2CCN(C(=O)c3ccoc3)CC2)n1 | 23.7
6 | CC(C)(C)c1n[nH]c(C2CN(C(=O)CCc3cccs3)CCO2)n1 (centres undefined) | -32.5
7 | O=C1N(Cc2ccc(F)c(F)c2)CCCC12CCN(C1CCCCC1)C2 (centres undefined) | 81.7
8 | COCCN1CCC2(CC1)CN(Cc1cccc(C)n1)C(=O)CO2 | 7.53
9 | CCC(C)N(Cc1cccnc1)Cc1ccccc1Cn1cccn1 (centres undefined) | 31.3
10 | O=C(NCc1nc2cc(F)ccc2[nH]1)c1ccc[nH]1 | -7.16
11 | c1cnn(CC2CCCCN2Cc2nc(-c3ccoc3)no2)c1 (centres undefined) | 31.8
12 | CCOc1cc(C(=O)n2cccn2)cc(OCC)c1OCC | -30.6
13 | Cc1cnn(C2CN(Cc3nc(C(C)(C)C)no3)C2)c1 | 29.4
14 | O=C(c1ccc2c(c1)OCCO2)N1CCCC(n2ccnc2)C1 (centres undefined) | 37.9
15 | COc1ccsc1C(=O)NC1CCN(c2cccc(F)c2)CC1 | 84.1
16 | O=C(CC1CC1)N1CCC2(CC1)CN(c1ccsc1)C(=O)CO2 | 38.1
17 | CCc1cnc(CN(C)C(=O)NC2CCN(CC3CC3)C2)s1 (centres undefined) | 39.2
18 | Cc1noc(C)c1-c1cccc(C2CCNCC2)n1 | 5.11
19 | CC(C)c1nc(CN(C)C(=O)c2ccc3c(c2)OCO3)cs1 | -40.4
20 | Cc1nnc(SCC(=O)NCC(c2ccccc2Cl)N(C)C)s1 (centres undefined) | -18.5
21 | OCC(O)CSCc1ccc(F)cc1Cl (centres undefined) | -15.6
22 | COc1ccc(CN2CCC(c3nnc(-c4scnc4C)o3)CC2)cc1 | 54.5
23 | O=C(c1ccc(F)c(Cl)c1)N1C[C@H]2CC[C@@H](C1)N(Cc1ccccc1)C2 | 68.5
24 | CCOCCOc1ccccc1C(=O)N1CCCC(c2ncc[nH]2)C1 (centres undefined) | -7.35
25 | Cn1cccc1C1CCCN1Cc1noc(C(C)(C)C)n1 (centres undefined) | -40.5
26 | Cc1ccc(C(NC(=O)C2CC2)c2cccc(S(C)(=O)=O)c2)cc1 (centres undefined) | 52.5
27 | NC(=O)c1cccc(CCNC(=O)N2Cc3ccccc3C2)c1 | 26.5

Row | SMILES | INHIBITION [%]
28 | Cc1nc(-c2ccco2)ccc1C(=O)NCCN1CCN(C)CC1 | 23.5
29 | CC1COCCN1Cc1nc(-c2ccc(F)cc2)no1 (centres undefined) | -0.113
30 | O=C(Nc1nccs1)C1CCCN1Cc1ccccn1 (centres undefined) | 87.6
31 | COc1cc(NC(=O)CCn2nc(-c3cccs3)oc2=O)cc(OC)c1 | -7.81
32 | O=C(O)COc1ccccc1CN1CCCC1c1cnccn1 (centres undefined) | 47.2
33 | Nc1nc2c(c(NC3CCCC3)n1)CCN(C(=O)C1CCOC1)CC2 (centres undefined) | 97.2
34 | Cc1cnc(N2CCCOC(CN3CCCCC3)C2)nc1 (centres undefined) | 34.1
35 | CN(C)C(=O)CN1C[C@H]2CN(Cc3cccc(F)c3)C(=O)[C@H]2C1 | 25.2
36 | O=S(=O)(NCc1ccccc1)Nc1ccc(-n2ccnc2)cc1 | 44.8
37 | OC1CCCN(Cc2ccc(F)c3cccnc23)C1 (centres undefined) | 54.4
38 | CC1=C(C#N)C(=O)NC(=O)/C1=C\c1c(C)[nH]n(-c2ccc(Cl)cc2)c1=O | 11.5
39 | O=C(Cn1cc(Cl)cn1)N1CCNC1=O | 45.9
40 | COCC(=O)N1CCC(=O)N(C2CCCC2)Cc2ccccc21 | -20.1
41 | COc1ccc(CN2CCc3nnc(COCCN(C)C)n3CC2)cc1 | 22.4
42 | COc1ccc(CN(C(=O)C2CCCOC2)c2ccncc2)cc1 (centres undefined) | 66.3
43 | COc1ccc(NC(C)c2nnnn2-c2ccccc2)cc1F (centres undefined) | 54.3
44 | COc1ccc(-c2cnc(CN(CC(N)=O)C3CCCC3)o2)cc1 | 19.9
45 | Cc1cccc2nc(CN3CCCC3Cn3cncn3)cn12 (centres undefined) | 5.03
46 | CCC(NC(=O)C1CCN(S(C)(=O)=O)CC1)c1ccc(C)c(C)c1 (centres undefined) | 58.5
47 | Cn1ncc2c(N3CCCC(C)(O)C3)nc(-c3cccnc3)nc21 (centres undefined) | 23.5
48 | Fc1cccc(-n2ccc(CN3CCCC3Cn3cccn3)n2)c1 (centres undefined) | -31.8
49 | COc1ccc(C)cc1-n1cnnc1C1CCCN(C)C1 (centres undefined) | 29.8
50 | Cc1nc2n(n1)CC(NCC(=O)Nc1cc(C)on1)CC2 (centres undefined) | 7.08
51 | COc1ccc(C2=CCN(C(=O)CN(C)CC(C)C#N)CC2)cc1 (centres undefined) | 46.5
52 | COCc1cn(C2CCN(Cc3ccc(Cl)s3)CC2)nn1 | 5.23
53 | CSc1ccc(CN2CCn3nc(CNC(C)=O)cc3C2)cc1 | -89.3
54 | COc1ccccc1-n1c(C)cc(CNC(=O)NC(C)C)c1C | 25.1
